Data on 40 molecules can be found in PubChem BioAssay (NCI).

About 79,000 compounds went through this panel and 15% of them were active in at least one assay; those are over-represented in the sample as a whole. A number with no mark means an inactive call. Activity calls are given as the source filed them. Rule as the data show it: active = growth inhibition above about 70%; inactive = the rest.

A short description of this test: NCI Yeast Anticancer Drug Screen. Data for the mlh1 rad18 strain (AID 175). The following applies: S. cerevisiae mlh1 rad18 strain growth inhibition; at 50.0 µM; active compounds read high. Summed up: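 Vehicle-treated cultures served as the reference for growth inhibition in a yeast strain carrying DNA damage repair alterations exposed to each compound.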
On to `N#C/C(=C\C(Cl)=C/c1ccccc1)C(N)=S`, for which the growth inhibition is 40.4%.

As for `CC[N+](C)(CC)CCC(=O)/C=C/c1ccccc1`, the growth inhibition was -47.8%. For `CC(=O)n1c(=S)n(C(C)=O)c2ccccc21` the value was 30.1%; for `Nc1ccccc1/C=C1/Sc2cc[nH]c2C1=O`, -9.8%.

For `C=C1CC2(CCCC3(CC(=C)C(=O)O3)C2(C)C)OC1=O` (stereo not given), the growth inhibition is 66.6%. In the case of `O=C1/C(=C\c2ccc(Cl)cc2Cl)Sc2scc(-c3ccc(O)c(O)c3)[n+]21` it was 91.8% (active); in that of `COc1cc(OC(C)C)cc2c1C(=O)C(C(O)(O)C(F)(F)F)=CC2=O`, 92.8% (active); in that of `Cc1c(N=Nc2ccc(Br)cc2)c(-c2ccccc2)nn1C(N)=S`, 97.7% (active).

For `COc1ccc2nc3c([N+](=O)[O-])ccc(NCCCN(C)C)c3c(N)c2c1`, the growth inhibition was 88.6% (active).

On to `CN(C)CCC[Si]1(C)c2ccccc2CCc2ccccc21`, for which the growth inhibition is 78.8% (active).

Turning to `CC(=O)N(C)c1cc(NCc2ccccc2)ccc1OCc1ccccc1`, the growth inhibition was 98.3% (active). In the case of `ClCCOCCOc1c(Cl)cc(Cl)c(Cl)c1Cl` it was 71% (active). With `Nc1ccc2nc(N)sc2c1`, the growth inhibition was -6.65%.

As for `CC(C)(C)c1cc(C2c3cc4c(cc3OC(O)(CO)C2C(=O)O)OCO4)cc(C(C)(C)C)c1O` (stereo not given) (tested in a mixture with another compound), the growth inhibition is 52.6%. Take `COc1ccc(C2COc3c(ccc(O)c3O)C2)cc1OC` (stereo not given): the growth inhibition is 40.2%. For the molecule `Cc1ccc(OCC2CO2)c(Br)c1` (stereo not given), the growth inhibition was 24.1%.

For `CCN(CC)CCNc1ccc(C)c2sc3c(OC)cccc3c(=O)c12`, the growth inhibition was 11.8%. Consider `CC(C)C(O)C(C)C`, for which the growth inhibition was 49.5%.

As for `O=C1CSC2(CCN(CCCN3c4ccccc4Sc4ccc(Cl)cc43)CC2)N1`, the growth inhibition was 91.2% (active).

As to `C1=CN2C(c3ccccc3)=NN(c3ccccc3)[C@@H]2c2ccccc21`, the growth inhibition was 54.8%. In the case of `CC(=O)Nc1ccc(-c2csc(Nc3ccnc4cc(Cl)ccc34)n2)cc1`, the growth inhibition is 82.9% (active). On to `O=C(Nc1ccc(/C=C/c2ccc(NC(=O)c3cc(S(=O)(=O)O)c4cccnc4c3O)cc2S(=O)(=O)O)c(S(=O)(=O)O)c1)c1cc(S(=O)(=O)O)c2cccnc2c1O`, for which the growth inhibition was 91.3% (active). On to `COc1ccccc1C1C2=C(COC2=O)OC(C)(C)Oc2cc3c(cc21)OCO3` (stereo not given), for which the growth inhibition was 88% (active). Take `COC(=O)CSc1n[nH]c(-c2ccc(O)c([N+](=O)[O-])c2)n1`: the growth inhibition was 57.4%. In the case of `COc1ccc(CN2CCCN(Cc3ccc(OC)cc3OC)C2c2cccc([N+](=O)[O-])c2O)c(OC)c1` it was 51.4%; in that of `Oc1c(Cl)cc(C(c2cc(Cl)c(O)c(Cl)c2)C(Cl)(Cl)Cl)cc1Cl`, 98.6% (active); in that of `Cc1cc(Cl)cc2c1NC(=O)C2(O)C/C(=N/NC(=O)CC#N)c1cccc([N+](=O)[O-])c1` (stereo not given), 76.8% (active).

With `COc1ccc(C2Oc3ccc(Cl)cc3C=C2[N+](=O)[O-])cc1` (stereo not given), the growth inhibition is 79% (active). For the molecule `CN(Cc1cc(Cl)cc(Cl)c1O)Cc1c(O)ccc2ccccc12`, the growth inhibition is 98.5% (active). For `Cc1c(NC(=O)/C(=N/NC(=S)N=N)C2C(=O)CC(C)(C)CC2=O)c(O)c2ccccc2c1O` the value was 93% (active).

Take `O=C1CCC(Cc2ccccc2Br)C(=O)N1` (stereo not given): the growth inhibition is 6.35%. `O=C1CSc2ccccc2-n2cccc21`: the growth inhibition is 1.95%. In the case of `CCCc1cc2c(cc1CS(=O)(=O)CC)OCO2` it was 3.75%; in that of `CS(=O)(=O)C(c1nc2nnc(NC(=O)Nc3ccc(Cl)cc3)n2[nH]c1=O)c1nc2nnc(NC(=O)Nc3ccc(Cl)cc3)n2[nH]c1=O`, 62.5%. Regarding `COc1cc(C2c3cc4c(cc3OC3(O)C=C(C)OC(=O)C23)OCO4)cc(OC)c1OC` (stereo not given), the growth inhibition was 29.9%. For `CC(C)OCc1cccc2ccnc(COC(C)C)c12` the value was 25.1%. In the case of `COc1cc2c(cc1OC)-c1nc(Nc3ccccc3)sc1CC2` it was 93% (active); in that of `NC(=O)CCSC(=S)N1CCOCC1`, -17.4%; in that of `CC1=C(c2ccccc2)C(=O)OC1=O`, -10.4%. Consider `CC1=C(C)CC2C(=O)C(C(O)CC(C)C)=CC(=O)C2C1` (stereo not given), for which the growth inhibition is 98.9% (active).
